Inconclusive results are not listed. Calls of active or inactive are those of the source. Calls come from the whole dose curve; as a rule, active = well fitted inhibition curve with a large enough effect; inconclusive = small, poorly fitted or top-dose-only effect; inactive = flat fitted curve, though single readings scatter.
How the values were obtained:
Assay in all cases: qHTS profiling for inhibitors of Plasmodium falciparum proliferation (AID 504749); note: nearly all actives have a fitted effect of over 60% in size
Conditions in all cases: P. falciparum in erythrocytes, SYBR Green DNA, 72 h; series mostly up to 28.7 µM
CP305 = system: CP305
Method in brief: (§1)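 Readout was DNA-dye fluorescence from lysed cultures, ex 485/em 535 nm. Parasitized red cells had grown 72 h with compound; data scaled between 0.29 uM artemisinin and DMSO wells and corrected using vehicle-only plates.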

CP315 = system: CP315
Method in brief: as §1

CP325 = system: CP325
Method in brief: as §1

CP329 = system: CP329
Method in brief: as §1

CP335 = system: CP335
Method in brief: as §1

DFO2036 = system: DFO2036
Method in brief: as §1

DIV14 = system: DIV14
Method in brief: as §1

DIV17 = system: DIV17
Method in brief: as §1

DIV30 = system: DIV30
Method in brief: as §1

Dd2 = system: Dd2
Method in brief: as §1

Measured: Potency
Potency is the fitted concentration of half-maximal effect.

CC(=O)Oc1cc(C(F)(F)F)ccc1C(=O)O
inactive: all assays above

C[C@H](O)CN(C)C
inactive: all assays above

FC(F)(F)COCC(F)(F)F
inactive: all assays above

CN=C1C=CC(=C(c2ccc(N(C)C)cc2)c2ccc(N(C)C)cc2)C=C1
active: CP305 0.953 µM | CP315 1.07 µM | CP325 0.953 µM | CP329 0.757 µM | CP335 0.301 µM | DFO2036 0.398 µM | DIV14 1.51 µM | DIV17 1.51 µM | DIV30 1.69 µM | Dd2 0.282 µM

O=C1NCCN1c1ncc([N+](=O)[O-])s1
inactive: all assays above

CCN(CC)C(=O)c1cccnc1
inactive: all assays above

COc1ccc(/C=N/NC(=O)c2ccncc2)c(C(=O)O)c1OC
inactive: all assays above

CN1C(=O)OC(C)(C)C1=O
inactive: all assays above

CCCCCCCCCCCC(=O)OCC(O)CO (stereo not given)
inactive: all assays above

Cc1nc(NS(=O)(=O)c2ccc(N)cc2)nc(C)c1Br
inactive: all assays above

COC1=C(OC)C(=O)C(C/C=C(\C)CC/C=C(\C)CC/C=C(\C)CC/C=C(\C)CC/C=C(\C)CC/C=C(\C)CC/C=C(\C)CC/C=C(\C)CC/C=C(\C)CCC=C(C)C)=C(C)C1=O
inactive: all assays above

CC/C=C\C/C=C\C/C=C\C/C=C\C/C=C\CCCC(=O)O
inactive: all assays above

CCCCC
inactive: all assays above

CC1=CC(=C(c2ccc(N)cc2)c2ccc(N)cc2)C=CC1=N
active: CP305 4.26 µM | CP315 4.78 µM | CP325 6.01 µM | CP329 4.78 µM | CP335 2.13 µM | DFO2036 2.82 µM | DIV14 1.07 µM | DIV17 1.35 µM | DIV30 5.36 µM | Dd2 2.82 µM

CCCOC(=O)c1ccccc1O
inactive: all assays above

CCCCO
inactive: all assays above

CN(Cc1ccccc1)Cc1ccccc1
inactive: all assays above

CCN(CC)CCOC(=O)c1cccnc1
inactive: all assays above

OCl
inactive: all assays above

C[Se]CC[C@H](N)C(=O)O
inactive: all assays above

F[Si-2](F)(F)(F)(F)F
inactive: all assays above

Cc1ncc(C[n+]2csc(CCOP(=O)(O)O)c2C)c(N)n1
inactive: all assays above

CC12CCC(C1)C(C)(C)C2=O (stereo not given)
inactive: all assays above

O=C(O)Cc1nn(Cc2ccc(Br)cc2F)c(=O)c2ccccc12
inactive: all assays above

Cc1cc(-c2ccc(N=Nc3ccc4c(S(=O)(=O)O)cc(S(=O)(=O)O)c(N)c4c3O)c(C)c2)ccc1N=Nc1ccc2c(S(=O)(=O)O)cc(S(=O)(=O)O)c(N)c2c1O
inactive: all assays above

[O]=[Bi][O]C(=O)[O][Bi]=[O]
inactive: all assays above

[O-][N+](=Nc1ccccc1)c1ccccc1
inactive: all assays above

CCc1ncnc2cc(OC)c(OC)cc12
inactive: all assays above

CC1=CC(=O)NS(=O)(=O)O1
inactive: all assays above

O=C1c2ccccc2C(=O)C1c1ccc(F)cc1
inactive: all assays above

ClC(Cl)Cl
inactive: all assays above

CCCCC(CC)CCC(CC(C)C)OS(=O)(=O)O (stereo not given)
inactive: all assays above

CCCCCCCCCCCCCCCCCCCCCC(=O)Nc1ccn([C@@H]2O[C@H](CO)[C@@H](O)[C@@H]2O)c(=O)n1
inactive: all assays above

O=P(O)(O)OC[C@H]1O[C@](O)(COP(=O)(O)O)[C@@H](O)[C@@H]1O
inactive: all assays above

OC/C=C/c1ccccc1
inactive: all assays above

CC(C)CCC[C@@H](C)[C@H]1CC[C@H]2[C@@H]3CC=C4C[C@@H](O)CC[C@]4(C)[C@H]3CC[C@]12C
inactive: all assays above

CC/C(=C(/CC)c1ccc(OP(=O)(O)O)cc1)c1ccc(OP(=O)(O)O)cc1
inactive: all assays above

CO
inactive: all assays above

C[Si](C)(C)O[Si](C)(C)C
inactive: all assays above

CC(=O)Nc1ccc(OC(C)=O)cc1
inactive: all assays above

CC/C=C\C/C=C\C/C=C\C/C=C\C/C=C\C/C=C\CCC(=O)O
inactive: all assays above

CC(C)CCCCCCc1ccc(O)cc1
inactive: all assays above

O=C(/C=C/c1cccc(F)c1)NC1CC1
inactive: all assays above

O=C(O)CCC/C=C\C[C@@H]1[C@@H](/C=C/[C@@H](O)COc2cccc(C(F)(F)F)c2)[C@H](O)C[C@@H]1O
inactive: all assays above

CC(C)Cc1ccc([C@@H](C)C(=O)NS(C)(=O)=O)cc1
inactive: all assays above

COc1cc(C)c(/C=C/C(C)=C/C=C/C(C)=C/C(=O)O)c(C)c1C
inactive: all assays above
